For 17 compounds, growth results are on record in PubChem BioAssay (NCI).

The panel holds about 83,000 compounds, 20% with a hit somewhere; the sample as a whole holds those more often.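 Assay: single dose, 48 h. Readout: percent growth (0 = no net growth; negative = cell death). Active: <10.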 Values without a mark were called inactive. Calls of active or inactive are those of the source.

Test systems include T-47D breast; BT-549 breast; MDA-MB-435 melanoma; SW-620 colon; MCF7 breast; HCT-116 colon; HCC-2998 colon; KM12 colon.
Common to all, as to assay: NCI-60 one-dose screen, 48 h (100 = growth as untreated, 0 = no growth, -100 = all killed)
What all share (conditions): 10 µM unless noted

On to `CC(=O)c1ccc(NCC(=O)Nc2ccccn2)cc1`, for which the growth in the experiment with T-47D breast was 94.6%; in the experiment with BT-549 breast, 104%; in the experiment on MDA-MB-435 melanoma it was 104%; in the experiment on SW-620 colon, 102%; in the experiment on MCF7 breast, 86.9%; in the experiment with HCT-116 colon, 101%. Moreover, the growth in the experiment on HCC-2998 colon was 110%; with KM12 colon, 99%.

With `N#Cc1c(N)nn(C(=O)c2ccc(NC(=O)c3ccccn3)cc2)c1-c1ccc(Cl)cc1`, the growth was -16.7% (active) in the experiment with T-47D breast; 15.5% in the experiment with BT-549 breast; 33.9% in the experiment on MDA-MB-435 melanoma; 13.9% in the experiment with SW-620 colon; 36.4% in the experiment with MCF7 breast; 12.4% in the experiment on HCT-116 colon. Further, in the experiment on HCC-2998 colon, the growth is 14.9%.

On to `CC1CC2Oc3ccc(Cl)cc3C(=O)N2O1` (stereo unspecified), for which the growth in the experiment with T-47D breast is 104%; in the experiment with BT-549 breast, 105%; in the experiment on MDA-MB-435 melanoma, 105%; with SW-620 colon, 99.2%; in the experiment on MCF7 breast it was 112%; in the experiment with HCT-116 colon it was 107%. Also, in the experiment on HCC-2998 colon, the growth was 97.5%.

As to `CCCCn1c(=O)c2c(nc(NCCc3ccc(O)c(O)c3)n2CCC)n(CCCC)c1=O`, the growth in the experiment with T-47D breast was 49.3%; in the experiment with BT-549 breast it was 102%; with MDA-MB-435 melanoma, 82.6%; in the experiment with SW-620 colon, 89.1%; with MCF7 breast, 65%; with HCT-116 colon, 63.3%. Also, the growth with HCC-2998 colon is 78.8%.

As to `Cc1cc(NCCCCNc2ccnc3cc(Cl)ccc23)nc(Nc2ccc(C(=O)N3CCCCC3)cc2)n1`, the growth is -23.5% (active) in the experiment with T-47D breast; 92.9% with BT-549 breast; -84.3% (active) with MDA-MB-435 melanoma; -70.2% (active) in the experiment on SW-620 colon; -49.1% (active) with MCF7 breast; -48.9% (active) in the experiment on HCT-116 colon. For the same compound, the growth with HCC-2998 colon is -37.5% (active).

Turning to `Cc1ccc(-c2cc3c(cc2O)C2CCCCC2(N2CCOCC2)O3)cc1` (stereo unspecified), the growth is 85% in the experiment on T-47D breast; 95.4% in the experiment with BT-549 breast; 98.4% in the experiment with MDA-MB-435 melanoma; 117% in the experiment with SW-620 colon; 88.5% with MCF7 breast; 97.3% in the experiment on HCT-116 colon. Besides, the growth in the experiment on HCC-2998 colon is 106%.

Take `CNC(=O)c1cc(Oc2ccc3nc(Nc4ccc(Cl)c(C(F)(F)F)c4)ccc3c2)ccn1`: the growth in the experiment on T-47D breast is 43.5%; with BT-549 breast, 83.1%; in the experiment on MDA-MB-435 melanoma it was 52.3%; in the experiment on SW-620 colon it was 104%; in the experiment with MCF7 breast, 42.7%; with HCT-116 colon it was 45.1%. In the experiment with HCC-2998 colon, the growth is 65.5%.

For `COc1cc(C2CC(=O)Nc3c2c(C)nn3-c2nc3ccccc3[nH]2)cc2c1OCC(=O)N2` (stereo unspecified), the growth in the experiment with T-47D breast is 83.6%; with BT-549 breast, 65.9%; with MDA-MB-435 melanoma, 48.5%; with SW-620 colon, 52.4%; with MCF7 breast it was 56.9%; in the experiment with HCT-116 colon, 107%. In addition, the growth with HCC-2998 colon was 103%.

Take `C[C@H]1[C@H]2[C@H]3CC[C@@H]4[C@@]5(C)C/C(=C/c6ccco6)C(=O)C(C)(C)[C@@H]5CC[C@@]4(C)[C@]3(C)CC[C@]23CO[C@]1(C)[C@@H](C(=O)/C=C\c1ccco1)C3`: the growth with T-47D breast is 80.3%; in the experiment on BT-549 breast it was 111%; in the experiment with MDA-MB-435 melanoma, 43.4%; in the experiment on SW-620 colon, 99.3%; in the experiment on MCF7 breast it was 88.8%; in the experiment with HCT-116 colon, 101%. In addition, the growth with HCC-2998 colon is 108%.

With `N#Cc1c2c(nn(-c3ccccc3)c1=O)C(O)=C([N+](=O)[O-])C(c1ccccc1)C2` (stereo unspecified), the growth in the experiment with T-47D breast was 35.1%; with BT-549 breast, 91.9%; in the experiment with MDA-MB-435 melanoma, 83.1%; with SW-620 colon, 80.6%; in the experiment with MCF7 breast, 24.4%; with HCT-116 colon, 58.6%. Further, the growth with HCC-2998 colon was 101%.

`C=CCNc1nc(NN2C(=O)c3cccc4cccc(c34)C2=O)nc(-n2cnc3ccccc32)n1`: the growth was 54.8% with T-47D breast; 82.5% in the experiment with BT-549 breast; 97.5% in the experiment on MDA-MB-435 melanoma; 90.6% with SW-620 colon; 55.1% in the experiment on MCF7 breast; 79.8% in the experiment on HCT-116 colon. Besides, the growth in the experiment with HCC-2998 colon is 91.8%.

Consider `CCc1ccccc1-n1c(-c2ccc(Cl)cc2)cc(-c2ccc(Cl)cc2)c(C#N)c1=O`, for which the growth in the experiment on T-47D breast is 78.6%; with BT-549 breast it was 93.7%; in the experiment on MDA-MB-435 melanoma, 82.8%; in the experiment on SW-620 colon, 88.9%; with MCF7 breast, 61.7%; with HCT-116 colon, 69.8%. Also, the growth with HCC-2998 colon was 101%; in the experiment on KM12 colon, 82.9%.

For the compound `Fc1cnc(NC2CC2)nc1-c1cnc2ccc(N3CCOCC3)cn12`, the growth in the experiment on T-47D breast was 7.29% (active); in the experiment with BT-549 breast, -5.41% (active); in the experiment on MDA-MB-435 melanoma, 0.301% (active); in the experiment with SW-620 colon it was 5.59% (active); in the experiment on MCF7 breast, 2.32% (active); in the experiment on HCT-116 colon, 3.97% (active). The results for the growth in the experiment with HCC-2998 colon and in the experiment with KM12 colon were 1.18% (active) and -2.57% (active), respectively.

In the case of `CC(=O)c1nc(Nc2ccc(C)cc2)sc1C`, the growth is 85.6% in the experiment on T-47D breast; 87.1% with BT-549 breast; 103% in the experiment with MDA-MB-435 melanoma; 97.4% in the experiment with SW-620 colon; 87.3% in the experiment on MCF7 breast; 90.9% in the experiment on HCT-116 colon. For the same compound, in the experiment on HCC-2998 colon, the growth is 101%.

With `COc1cccc(-c2nn(-c3ccccc3)cc2-c2ccnc(NCCNC(=O)Nc3ccccc3)c2)c1`, the growth with T-47D breast is 20.3%; in the experiment on BT-549 breast, 30.2%; with MDA-MB-435 melanoma, 42.9%; in the experiment on SW-620 colon it was 71.9%; in the experiment on MCF7 breast, 56.6%; in the experiment on HCT-116 colon, 35.3%. The growth with HCC-2998 colon was 39.1%.

As to `O=c1c2cc(F)ccc2sc2c(Nc3cccnc3)nc3ccccc3c12`, the growth is 84.7% in the experiment with T-47D breast; 98.7% in the experiment with BT-549 breast; 99.1% in the experiment with MDA-MB-435 melanoma; 85.6% in the experiment with SW-620 colon; 55.1% with MCF7 breast; 61.5% in the experiment on HCT-116 colon. In the experiment on HCC-2998 colon, the growth is 94.1%.

Take `COc1cc(C2CC(c3ccc(Nc4ccnc5cc(Cl)ccc45)cc3)=NN2C=O)cc(OC)c1OC` (stereo unspecified): the growth in the experiment on T-47D breast was 83.2%; with BT-549 breast it was 37%; in the experiment on MDA-MB-435 melanoma it was 30.5%; in the experiment on SW-620 colon, 84%; in the experiment with MCF7 breast it was 46.3%; with HCT-116 colon, 13.5%.
